The assay concerns the target Pantothenate synthetase (Mycobacterium tuberculosis (strain ATCC 25618 / H37Rv)) (UniProt P9WIL5). The experiment in a line: Recombinant Mtb pantothenate synthetase (PanC) inhibitors, coupled enzyme, confirmatory (AID 375).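 Note: 0% = full reaction with vehicle and 100% = no enzyme background.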 Particulars: coupled enzyme assay; at 10 µM, stronger effect = higher value.

Unmarked numbers belong to inactive results. The rule behind the calls is not given here.

Experimental findings from PubChem BioAssay are described below.

For orientation: inhibition means the percentage by which the read-out fell short of the control.

Chain of Pantothenate synthetase (Mycobacterium tuberculosis (strain ATCC 25618 / H37Rv)) (P9WIL5 whole entry, looked up): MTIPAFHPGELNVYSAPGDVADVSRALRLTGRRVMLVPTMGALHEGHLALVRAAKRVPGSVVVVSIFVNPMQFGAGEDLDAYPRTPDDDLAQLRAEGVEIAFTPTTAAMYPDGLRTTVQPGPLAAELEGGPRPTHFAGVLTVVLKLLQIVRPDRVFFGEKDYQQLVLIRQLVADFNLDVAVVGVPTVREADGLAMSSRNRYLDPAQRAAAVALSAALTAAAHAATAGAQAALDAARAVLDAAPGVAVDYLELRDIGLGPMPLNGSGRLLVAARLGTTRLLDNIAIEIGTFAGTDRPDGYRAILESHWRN

Take `COc1cc(CN2CCSCC2)cc(OC)c1OC`: the inhibition was 0%.

Take `CCC(=O)Oc1ccc2c(C)cc(=O)oc2c1C`: the inhibition is 2%. For `CCOC(=O)c1ccccc1NC1CC(=O)N(c2ccccc2C)C1=O` (configuration not stated) the value was 0%; for `OC[C@H]1O[C@@H](n2cnc3c(NC4CCCC4)ncnc32)[C@H](O)[C@@H]1O`, 1%. With `Nn1c(SCC(=O)NC2CCCCC2)nnc1C1CC1`, the inhibition was 0%. As for `COc1ccccc1N1CCN(Cc2nnnn2CCc2ccccc2)CC1`, the inhibition was 0%. On to `O=C(NCC1COc2ccccc2O1)c1ccc(NC(=O)c2ccco2)cc1` (configuration not stated), for which the inhibition was 0%. Turning to `Cc1c(C(=O)OCC(C)(C)CN(C)C)oc2ccccc12`, the inhibition was 1%. The same measure for `CC(C)c1nnc(NC(=O)c2ccc(N3C(=O)CCC3=O)cc2)s1`: 0%; for `CCN(CC)C(=O)c1sc2nc(-c3cccs3)cc(-c3cccs3)c2c1N`: 0%; for `O=C(CSc1nnc(-c2ccccc2)c(-c2ccccc2)n1)N1CCOCC1`: 0%. Regarding `CC1CC(C)CN(c2nc3c(c(=O)[nH]c(=O)n3C)n2CCCSc2nc3ccccc3s2)C1` (configuration not stated), the inhibition is 7%. In the case of `COc1ccccc1NC(=O)CSc1nnc(Cc2cccn2C)n1-c1ccc(F)cc1`, the inhibition was 0%. Regarding `Cc1cc(C)c2c(n1)sc1c(N3CCOCC3)ncnc12`, the inhibition was 5%. In the case of `COCCCNC(=O)CC1Oc2ccccc2NC1=O` (configuration not stated), the inhibition was 0%. The same measure for `O=C(O)C1CC(=O)N(CCOc2ccccc2)C1` (configuration not stated): 8%; for `COc1ccc2c(C(F)(F)F)cc(=O)oc2c1C`: 1%.
